IMPase inh: IMPase inhibition in cells. AID 901. CHO-M1 cells, IP1 accumulation, HTRF TR-FRET ratio. 120,000 tested, under 10 active. P97697. inhibition (IP1 accumulation), % at 46.1 µM; active = well fitted curve in the direction sought with a large enough effect in the signal ratio, not every such curve was filed as active; inconclusive = small, poorly fitted or top-dose-only effect, or a change in a side signal; inactive = no such curve, though single readings can be large or run the other way; the % refers to the signal ratio;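 note: cells stimulated with carbachol in lithium chloride buffer; plate controls were DMSO basal wells for no effect and reference inhibitor wells for full effect; higher means more IMPase inhibition seen as more IP1 and lower FRET ratio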
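Measured: the HTRF emission ratio (665/620 nm) plus the 620 nm donor channel, each fitted to the Hill equation to give AC50. Cells were CHO-M1 given compounds up to 46 uM and a 30 min carbachol stimulation at 37C.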
PNC assembly inh: perinucleolar compartment assembly inhibition; activity change (PNC), negative = inhibition, % at 10 µM; 3.1% of 140,000 active; PC3M PTB-GFP, PNC prevalence imaging, 16 h; stronger effect = lower value;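 active = readout at or below -70, meaning at least 70% loss of cells showing the perinucleolar compartment, a nuclear body marking cancer cells; inconclusive = readout between -30 and a set limit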;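 note: plate controls were DMSO wells for no effect and camptothecin positive control wells for full effect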
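Compounds are pinned in duplicate onto adhered PC3M cells stably expressing GFP-tagged PTB and incubated 16 h at 37 C. Cells are then fixed, nuclei stained with Hoechst, and PNC-positive cells counted.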
ALDH1A1 block: ALDH1A1 (human) enzyme inhibition; P00352; Purified ALDH1A1, NADH fluorescence, propionaldehyde substrate; Potency, µM (titrated, usually from 75.3 µM), without a hit: at the highest dose activity, negative = inhibition, most hits filed as inhibitors; 7.3% of 220,000 active; active = well fitted inhibition curve with a large enough effect, not every such curve was filed as active; inconclusive = small, poorly fitted or top-dose-only effect, or another doubt; inactive = no such curve, though single readings can be large or run the other way;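 note: potency is the fitted concentration of half-maximal effect; plate controls were no enzyme wells and a reference inhibitor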
IMPase Li cell: cell-permeable IMPase inhibitors with lithium potentiation; CHO-M1 cells, IP1 TR-FRET (IP-One), carbachol + lithium; Potency, µM (series often up to 59.4 µM), inactives show at the highest dose activity, negative = IMPase inhibition, most hits filed as inhibitors; 0.35% of 210,000 active;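 note: IP1 builds up when IMPase is blocked and the TR-FRET signal falls; potency is the fitted concentration of half-maximal effect; plate controls were basal vehicle for no effect and high inhibitor control for full effect; nearly all actives have a fitted effect of over 50% in size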
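Readout is a homogeneous TR-FRET IP1 immunoassay (Ex 320, Em 665 and 620), where raised cytosolic IP1 lowers signal. Cells were CHO-M1 treated 30 min at 37C with test compounds plus a little lithium; AC50 values came from Hill-equation fitting.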
HPGD block: blocks human HPGD enzyme activity. 4.3% of 150,000 active. Potency, µM, for the others: top-dose activity change, negative = inhibition, hits mostly inhibitors. purified HPGD, NADH fluorescence kinetic, PGE2 substrate; active = well fitted inhibition curve with a large enough effect, not every such curve was filed as active; inconclusive = small, poorly fitted or top-dose-only effect, or another doubt; inactive = no such curve, though single readings can be large or run the other way; note: potency is the fitted concentration of half-maximal effect
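NADH formation kinetics: reaction with 30 uM PGE2 and 1 mM NAD+ (final), 20 nM enzyme, Tris-HCl pH 8 with Tween 20, after 15 min compound preincubation at room temperature. Fluorescence change, last versus first of five reads.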
ALOX12 inhib: 12-hLO (ALOX12) enzyme inhibition | P18054 | purified 12-hLO, xylenol orange hydroperoxide absorbance | Potency, µM (titrated, usually from 57.1 µM), for the others: at the top dose activity change, negative = inhibition, most hits filed as inhibitors | 0.12% of 150,000 active; note: potency is the fitted concentration of half-maximal effect; nearly all actives have a fitted effect of over 55% in size
Target sequence (P18054 whole entry, looked up): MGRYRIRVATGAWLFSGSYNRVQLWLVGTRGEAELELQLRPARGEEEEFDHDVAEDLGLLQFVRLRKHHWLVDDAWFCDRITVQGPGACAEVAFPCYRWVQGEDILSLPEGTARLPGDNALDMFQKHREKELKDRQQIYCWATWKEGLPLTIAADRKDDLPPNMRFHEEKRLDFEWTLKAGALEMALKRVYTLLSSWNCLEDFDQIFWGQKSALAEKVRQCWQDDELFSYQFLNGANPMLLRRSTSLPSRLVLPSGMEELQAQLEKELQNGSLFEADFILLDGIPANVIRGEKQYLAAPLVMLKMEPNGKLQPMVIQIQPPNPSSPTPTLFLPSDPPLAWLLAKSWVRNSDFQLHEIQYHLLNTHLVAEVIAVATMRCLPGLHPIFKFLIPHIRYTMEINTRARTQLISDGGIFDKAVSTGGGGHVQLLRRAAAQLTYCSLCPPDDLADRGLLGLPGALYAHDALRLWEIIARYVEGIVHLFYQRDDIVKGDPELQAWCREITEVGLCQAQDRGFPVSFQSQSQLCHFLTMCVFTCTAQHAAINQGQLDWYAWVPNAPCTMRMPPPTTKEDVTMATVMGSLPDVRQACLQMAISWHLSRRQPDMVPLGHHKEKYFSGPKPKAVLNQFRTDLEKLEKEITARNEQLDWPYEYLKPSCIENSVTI
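Purified human 12hLO (150 nM final) was preincubated with compounds for 15 min at room temperature in 25 mM Hepes pH 7.0, 0.01% Triton X-100, then reacted with 40 uM arachidonic acid for 30 min. Hydroperoxide was detected with ferrous iron/xylenol orange.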
An asterisk follows results filed as active; ? = inconclusive; nt = no result given; [ ] = another dose, or the depositor's remark. Sampled rows, rich in hits. Any-hit rate of the full collection: about 11%. Unless noted, calls come from the whole dose curve; as a rule, active = well fitted curve in the direction sought with a large enough effect; inconclusive = small, poorly fitted or top-dose-only effect, or another doubt; inactive = no such curve, though single readings can be large; an effect the other way counts as inactive or inconclusive. Unless noted, % is set by controls: 0 for no effect and ±100 for the full control effect.

SMILES | IMPase inh | PNC assembly inh | ALDH1A1 block | IMPase Li cell | HPGD block | ALOX12 inhib
FC(F)Oc1ccc(NC(=S)NCc2ccccc2)cc1 | -7 | 10 | 2% | -2% | -14% | -7%
Cc1cc(C(=O)CSc2nnnn2-c2ccccc2)c(C)n1CCc1ccccc1 | 1 | 91 | ? | 11%[38.3 µM] | -14% | 5%
Cc1cccc(C)c1NC(=O)CSc1nc(-c2cccs2)cc(C(F)(F)F)n1 | -15 | nt | nt | nt | nt | nt
C/C(CCN1CCCc2nc(C)c(C)cc21)=N\O[C@@H](C)c1cc(-c2c(C)cc(C)cc2C)no1 | nt | nt | 4%[13.5 µM] | nt | nt | nt
O=C(O)c1ccc(-c2ccccc2C(F)(F)F)s1 | nt | nt | ? | 2% | ? | -5%[0.00818 µM]
Cn1c(C(=O)N2CCCCCC2)cc2c(=O)n(C)c3ccccc3c21 | 1 | ? | ? | -12%[38.3 µM] | 2.8µM* | 2%
CCOC(=O)/C(C#N)=C\c1cc(C)n(-c2ccccc2)c1C | 7 | ? | ? | -6%[38.3 µM] | -15% | -14%
COc1ccc(OC2C=CC(C#Cc3ccc(F)cc3F)OC2CO)cc1 (configuration not stated) | nt | nt | -7%[13.5 µM] | nt | nt | nt
Nn1c(Cc2cccc3ccccc23)nnc1SCc1c(Cl)cccc1Cl | nt | -10 | ? | 16% | 7.9µM* | -5%
Cc1nc([N+](=O)[O-])c(N2CCN(C)CC2)n1Cc1ccccc1 | 8 | -88* | 3% | -8%[38.3 µM] | -13% | 7%
COc1ccc(CNC(=O)Cn2cc([N+](=O)[O-])nc2C)cc1 | 4 | -86* | 14% | -6%[38.3 µM] | -5% | -15%
O=c1[nH]cnc2c1sc(=S)n2-c1ccccc1 | -2 | ? | 10µM* | 23%[38.3 µM] | 14µM* | 6%
CCC(=O)Nc1ccc(NC(=O)CSc2nc3cc4c(cc3cc2C)CCC4)cc1 | 8 | -20 | 11µM* | 1%[38.3 µM] | -21% | 4%
COc1ccc(C(C)=O)cc1CSc1nnc(-c2ccc(Cl)cc2)n1-c1ccccc1 | 6 | -12 | 10µM* | 13%[38.3 µM] | -23% | -12%
CC(C)(C)c1ccc(S(=O)(=O)NCC(=O)N2CCN(C(=O)c3ccco3)CC2)cc1 | -3 | 9 | 1.6µM* | 25%[38.3 µM] | 4% | -1%
COc1ccc(CC/C(C)=N\NC(N)=O)cc1 | nt | -105* | 0% | -4% | 9% | 3%
C=CCn1c(SCC(=O)N2CCc3ccccc3C2)nc2sc(CC)cc2c1=O | -10 | ? | ? | 20% | -11% | -5%
COc1ccc(/C(O)=C2\C(=O)C(=O)N(CCCN(C)C)C2c2ccccc2F)cc1Cl (configuration not stated) | 1 | -3 | -4% | ? | -3% | 5%
CCc1ccc(OCC(=O)Nc2ccc(Cl)c(-c3nc4ncccc4o3)c2)cc1 | 2 | nt | nt | nt | nt | nt
Cc1cccc(NC(=O)c2c(NC(=O)c3ccco3)sc3c2CCC(C)C3)c1 (configuration not stated) | -15 | nt | nt | nt | nt | nt
COc1ccc(-c2cc(-c3n[nH]c(=S)n3-c3cc(OC)ccc3OC)[nH]n2)cc1 | nt | 4 | 20µM* | -3% | ? | -7%
COCCn1c(C)cc(C2=NNC(=Nc3ccc(OC)cc3)SC2)c1C | 4 | ? | 10µM* | -11%[38.3 µM] | -16% | ?
COCCn1c(=O)c(-c2ccccc2)nc2cnc(Oc3ccccc3)nc21 | nt | nt | ? | -3% | ? | -3%
CCN1C(=O)[C@H]2[C@H]3[C@H](O)[C@H](O)C/C(=N/OC[C@@H](O)COCc4ccco4)[C@@H]3CC[C@@H]2C1=O | nt | nt | 5%[13.5 µM] | nt | nt | nt
COc1ccc(C2C(C(=O)Nc3ccccc3)=C(C)Nc3nc(-c4ccc(Cl)cc4)nn32)cc1 (configuration not stated) | 2 | nt | nt | nt | nt | nt
SMILES | IMPase inh | PNC assembly inh | ALDH1A1 block | IMPase Li cell | HPGD block | ALOX12 inhib
COc1ccc(Oc2ncnc3c2ncn3Cc2ccccc2)cc1 | 7 | 25 | -6% | 1%[38.3 µM] | 8.9µM* | 0%
N#Cc1cc([N+](=O)[O-])c(-n2nnc3ccccc32)c([N+](=O)[O-])c1 | -4 | -3 | 0% | 6%[38.3 µM] | 28µM* | -10%
COc1cccc(-c2noc(CCC(=O)Nc3cccnc3)n2)c1 | 2 | -18 | 3% | 29%[38.3 µM] | -5% | 2%
C#CCNc1nc(CC)nc2c1nnn2Cc1ccccc1F | 11 | -14 | 7.9µM* | nt | nt | -3%
COc1cccc(C(=O)Nc2sc3c(c2C#N)CCN(C(C)=O)C3)c1 | nt | nt | 8.9µM* | 3% | nt | nt
CN(NC(=S)Nc1ccc(OC(F)F)cc1)C(=S)Nc1ccc(OC(F)F)cc1 | 8 | -1 | 22% | -7% | 18µM* | -4%
CCC/C=C(\CCC)C(NS(=O)(=O)c1ccc(Cl)cc1)c1ccc(C(=O)OC)cc1 (configuration not stated) | nt | nt | ? | 5% | -16% | -4%
Cc1cc(C(=O)CCl)c(C)n1CCc1ccc(Cl)cc1 | nt | nt | 0.18µM* | 22% | nt | nt
O=C(CCCN1C(=O)/C(=C/c2cccs2)SC1=S)Nc1ccccn1 | nt | nt | -18% | 22% | nt | nt
Cc1cccc(Cc2cnc(NC(=O)C3Cc4ccc(C)cc4C(=O)O3)s2)c1 (configuration not stated) | 7 | nt | nt | nt | nt | nt
O=C(Nc1cccnc1)c1ccccc1Oc1ccccc1 | 4 | -11 | 18µM* | 44%[38.3 µM] | -15% | 2%
CCc1c(C(C)S(=O)(=O)c2ccc(C)cc2)[nH]c(=O)n1-c1ccc(C)cc1 (configuration not stated) | 4 | -16 | ? | 29%[38.3 µM] | -22% | -9%
Cc1cnc(C(=O)OCC(=O)c2cc(C)n(C)c2C)cn1 | nt | nt | 4% | 0% | nt | nt
Cc1ccc(S(=O)(=O)NN=C2C3CC4CC(C3)CC2C4)cc1[N+](=O)[O-] | nt | 16 | 18µM* | -1% | -17% | 1%
CC1CC(C)CN(C(=O)/C(=C\c2ccccc2)c2ccccc2)C1 (configuration not stated) | nt | 10 | -9% | 10% | 11µM* | -2%
COc1ccc(OC)c(/C=N/N=C2\SCC(=O)N2Cc2ccco2)c1 | nt | -4 | 5µM* | -2% | -15% | -2%
Cc1ccccc1Nc1c(-c2cccnc2)nc2ccc(Cl)cn12 | 6 | nt | nt | nt | nt | nt
CCc1nc(SCC(=O)Nc2c(C)nn(C)c2C)c2cnn(-c3ccccc3)c2n1 | 9 | 23 | 7% | -7%[38.3 µM] | -6% | 2%
CC1CC(C)CN(C(=O)CNS(=O)(=O)c2ccc(Br)s2)C1 (configuration not stated) | -1 | 62 | -2% | -7%[38.3 µM] | -6% | -6%
CCN(CC)C(=O)c1sc2nc(-c3ccncc3)[nH]c(=O)c2c1C | -5 | -13 | ? | -9%[38.3 µM] | ? | -7%
COCCNC(=S)N1CCN(Cc2cccc(OC)c2)CC1 | nt | nt | 2% | -2% | nt | nt
COC(=O)CNC(=O)C1(CC(C)C)C=CCN1C(=O)c1ccccc1 (configuration not stated) | nt | nt | 0% | -8% | -1% | -7%
Cc1ccc(N(Cc2ccc([N+](=O)[O-])cc2)C(=O)c2ccco2)cc1C | nt | 9 | ? | 15% | -2% | -3%
